According to PubChem BioAssay AID1159580 (chemical genetic matrix, 2015):
Out of some 5,500 compounds screened, about 2,000 (36%) were called active. Not shown: some 18% with an inconclusive outcome. Cut-off read from the data, not from the text of the source: active = normalized growth mostly below about 0.91 (no sharp cut-off); inconclusive = no clear call, values can overlap the other calls; inactive = mostly above about 0.92. Some of the results follow.

Test: chemical genetic growth profiling, strain panel (AID 1159580);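 note: tested at 20 µM; growth read once vehicle control cultures reached saturation at 30 °C; 1 = growth at the plate median or of vehicle wells; lower values mean less growth of the strain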
Conditions: growth OD

Measured: normalized growth

COc1ccc2c(c1)CCC1C2CCC2(C)C1C[C@@H](O)C2O (stereo not given in full)
active: S. cerevisiae deletion strains, locus YLR262C, strain YPT6 (second series), hits give low values 0.755 | S. cerevisiae deletion strains, locus YLR320W, strain mms22, hits give low values 0.876 | S. cerevisiae deletion strains, locus YNL071W, strain lat1, hits give low values 0.833
inactive: S. cerevisiae deletion strains, locus YJL187C, strain SWE1, hits give low values 0.991 | S. cerevisiae deletion strains, locus YJR043C, strain POL32, hits give low values 0.999 | S. cerevisiae deletion strains, locus YJR075W, strain HOC1, hits give low values 0.982 | S. cerevisiae deletion strains, locus YKL009W, strain mrt4, hits give low values 0.948 | S. cerevisiae deletion strains, locus YKL068W, hits give low values 1 | S. cerevisiae deletion strains, locus YKL085W, strain MDH1 (second series), hits give low values 0.997 | S. cerevisiae deletion strains, locus YKL085W, strain MDH1, hits give low values 0.997 | S. cerevisiae deletion strains, locus YKL160W, strain elf1, hits give low values 0.958 | S. cerevisiae deletion strains, locus YKL190W, strain CNB1, hits give low values 1.01 | S. cerevisiae deletion strains, locus YKR001C, strain vps1, hits give low values 0.956 | S. cerevisiae deletion strains, locus YKR026C, strain gcn3, hits give low values 0.994 | S. cerevisiae deletion strains, locus YKR091W, strain srl3, hits give low values 0.997 | S. cerevisiae deletion strains, locus YLL001W, strain dnm1, hits give low values 0.966 | S. cerevisiae deletion strains, locus YLL026W, hits give low values 0.974 | S. cerevisiae deletion strains, locus YLL041C, strain sdh2, hits give low values 0.982 | S. cerevisiae deletion strains, locus YLR027C, strain aat2, hits give low values 0.974 | S. cerevisiae deletion strains, locus YLR039C, strain RIC1, hits give low values 0.947 | S. cerevisiae deletion strains, locus YLR058C, strain SHM2, hits give low values 1 | S. cerevisiae deletion strains, locus YLR102C, strain apc9, hits give low values 0.99 | S. cerevisiae deletion strains, locus YLR221C, strain rsa3, hits give low values 0.929 | S. cerevisiae deletion strains, locus YLR258W, strain gsy2, hits give low values 0.965 | S. cerevisiae deletion strains, locus YLR262C, strain YPT6, hits give low values 0.943 | S. cerevisiae deletion strains, locus YLR268W, strain sec22, hits give low values 0.973 | S. cerevisiae deletion strains, locus YLR330W, strain CHS5, hits give low values 1.01 | S. cerevisiae deletion strains, locus YLR342W, strain FKS1 (second series), hits give low values 0.912 | S. cerevisiae deletion strains, locus YLR342W, strain FKS1, hits give low values 0.947 | S. cerevisiae deletion strains, locus YLR357W, strain rsc2, hits give low values 0.987 | S. cerevisiae deletion strains, locus YLR370C, strain arc18, hits give low values 1 | S. cerevisiae deletion strains, locus YLR371W, strain rom2, hits give low values 0.985 | S. cerevisiae deletion strains, locus YLR384C, strain iki3, hits give low values 1.01 | S. cerevisiae deletion strains, locus YLR418C, strain cdc73, hits give low values 0.894 | S. cerevisiae deletion strains, locus YML016C, strain PPZ1, hits give low values 1.01 | S. cerevisiae deletion strains, locus YML032C, strain rad52, hits give low values 0.972 | S. cerevisiae deletion strains, locus YML120C, strain ndi1, hits give low values 0.998 | S. cerevisiae deletion strains, locus YML124C, strain tub3, hits give low values 0.998 | S. cerevisiae deletion strains, locus YMR058W, strain fet3, hits give low values 0.968 | S. cerevisiae deletion strains, locus YMR078C, strain ctf18, hits give low values 0.992 | S. cerevisiae deletion strains, locus YMR125W, strain sto1, hits give low values 1.01 | S. cerevisiae deletion strains, locus YMR129W, hits give low values 1.01 | S. cerevisiae deletion strains, locus YMR205C, strain PFK2, hits give low values 0.964 | S. cerevisiae deletion strains, locus YMR223W, strain ubp8, hits give low values 0.965 | S. cerevisiae deletion strains, locus YMR231W, strain pep5, hits give low values 0.998 | S. cerevisiae deletion strains, locus YMR307W, strain GAS1, hits give low values 0.782 | S. cerevisiae deletion strains, locus YNL067W, strain RPL9B, hits give low values 0.979 | S. cerevisiae deletion strains, locus YNL128W, strain TEP1, hits give low values 0.992 | S. cerevisiae deletion strains, locus YNL209W, strain ssb2, hits give low values 1 | S. cerevisiae deletion strains, locus YNL233W, strain BNI4, hits give low values 0.989 | S. cerevisiae deletion strains, locus YNL248C, strain rpa49, hits give low values 0.979 | S. cerevisiae deletion strains, locus YNL250W, strain rad50, hits give low values 0.983 | S. cerevisiae deletion strains, locus YNL271C, strain bni1, hits give low values 0.983 | S. cerevisiae deletion strains, locus YNL298W, strain CLA4, hits give low values 0.966 | S. cerevisiae deletion strains, locus YNL307C, strain MCK1, hits give low values 0.967 | S. cerevisiae deletion strains, locus YNL322C, strain KRE1 (second series), hits give low values 1.01 | S. cerevisiae deletion strains, locus YNR049C, strain mso1, hits give low values 1.01 | S. cerevisiae deletion strains, locus YNR052C, strain pop2, hits give low values 0.987 | S. cerevisiae deletion strains, locus YOL006C, strain TOP1, hits give low values 0.902 | S. cerevisiae deletion strains, locus YOL012C, strain htz1 0.926 | S. cerevisiae deletion strains, locus YOL147C, strain pex11, hits give low values 1 | S. cerevisiae deletion strains, locus YOR001W, strain rrp6, hits give low values 0.986 | S. cerevisiae deletion strains, locus YOR061W, strain CKA2, hits give low values 1.01 | S. cerevisiae deletion strains, locus YOR069W, strain VPS5, hits give low values 1.01 | S. cerevisiae deletion strains, locus YOR070C, strain gyp1, hits give low values 0.998 | S. cerevisiae deletion strains, locus YOR080W, strain dia2, hits give low values 1 | S. cerevisiae deletion strains, locus YOR083W, strain WHI5, hits give low values 0.914 | S. cerevisiae deletion strains, locus YOR106W, strain vam3, hits give low values 0.916 | S. cerevisiae deletion strains, locus YOR136W, strain idh2, hits give low values 0.997 | S. cerevisiae deletion strains, locus YOR144C, strain elg1, hits give low values 0.995 | S. cerevisiae deletion strains, locus YOR184W, strain ser1, hits give low values 0.945 | S. cerevisiae deletion strains, locus YOR265W, strain rbl2, hits give low values 0.999 | S. cerevisiae deletion strains, locus YOR270C, strain vph1, hits give low values 1.11 | S. cerevisiae deletion strains, locus YOR290C, strain snf2, hits give low values 0.94 | S. cerevisiae deletion strains, locus YOR316C, strain cot1, hits give low values 0.991 | S. cerevisiae deletion strains, locus YPL051W, strain arl3, hits give low values 0.941 | S. cerevisiae deletion strains, locus YPL078C, strain atp4, hits give low values 0.929 | S. cerevisiae deletion strains, locus YPL106C, strain sse1, hits give low values 1.03 | S. cerevisiae deletion strains, locus YPL240C, strain hsp82, hits give low values 1.01 | S. cerevisiae deletion strains, locus YPR119W, strain clb2, hits give low values 0.991 | S. cerevisiae deletion strains, locus YPR141C, strain kar3, hits give low values 0.993 | S. cerevisiae deletion strains, locus YPR163C, strain tif3, hits give low values 0.985 | S. cerevisiae deletion strains, locus YPR167C, strain met16, hits give low values 0.991 | S. cerevisiae deletion strains, strain wtn01, hits give low values 0.978 | S. cerevisiae strains, strain wild type, hits give low values 1.01
